HCMV inh – qHTS Assay for inhibitors of the human cytomegalovirus (HCMV) | AID 1259415, 2018 | actives 4.5% (n = 410,000) | HFF cells, HCMV-luciferase reporter, 72 h; hits give low values | activity change, negative = inhibition, % at 57.5 µM; in the data active = activity change below about -60%; inconclusive = no clear call, values can overlap the other calls; inactive = above about -39%
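HFF cells seeded 16 h at 37C, treated with compounds, infected with luciferase-reporter HCMV at MOI 1 PFU/cell; luciferase read at 72 h post infection, normalized to buffer-only and Salinomycin controls.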
FMDV antiviral – High Throughput Screening for Foot and Mouth Disease Virus Antivirals; Potency, µM (highest dose often 57.9 µM), actives largely listed as inhibitors; actives 1.2% (n = 410,000); FMDV antiviral cell-based qHTS; AID 1159524, 2015; calls by dose curve; tested in HEK293T cells; also: read-out not given here; nearly all actives have a fitted effect of over 45% in size
HCV inh – qHTS Assay for Inhibitors of Hepatitis C Virus (HCV); Huh7.5.1 HCVcc-Cre infection, luciferase reporter, 44 h; Potency, µM (series often up to 41.8 µM), hits mostly inhibitors; actives 3.4% (n = 340,000); AID 651820, 2012; active = well fitted inhibition curve with a large enough effect; inconclusive = small, poorly fitted or top-dose-only effect, or another doubt; inactive = no such curve, though single readings can be large or run the other way
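After 44 h co-culture of compound, cells and HCVcc-Cre (~0.5 moi), substrate is added for 15 min at room temperature and luciferase measured over 15 sec. Cells were seeded at 1,000/well and pre-cultured 4 h.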
Vaccinia mCherry – qHTS for Stage-Specific Inhibitors of Vaccinia Orthopoxvirus: mCherry Reporter Primary qHTS. Vaccinia virus mCherry reporter infection, fluorescence. Potency, µM (highest dose often 36.5 µM), hits mostly inhibitors. actives 0.63% (n = 310,000). AID 720579, 2013; calls by dose curve; tested in A549 cells; also: nearly all actives have a fitted effect of over 35% in size
VACV Venus inh – qHTS for Stage-Specific Inhibitors of Vaccinia Orthopoxvirus: Venus Reporter Primary qHTS; Vaccinia virus Venus reporter expression, fluorescence; Potency, µM (doses to about 36.5 µM), actives largely listed as inhibitors; actives 0.46% (n = 330,000); AID 720580, 2013; calls by dose curve; tested in A549 cells; also: nearly all actives have a fitted effect of over 30% in size
Numbers stand for hits; 0 = inactive; ? = inconclusive; - = no result shown; [ ] = dose if it differs, or a comment. Rows were chosen to be rich in hits. Some 7.3% of all compounds tested hit in one or more screens of this group.

SMILES | HCMV inh | FMDV antiviral | HCV inh | Vaccinia mCherry | VACV Venus inh
OC(CNC1CCCC1)COc1ccc(-c2ccccc2)cc1 (stereo unspecified) | 0 | 0 | ? | 0 | 0
Cc1cc(C)cc(NC(=O)c2cccc(C(=O)Nc3cc(C)cc(C)c3)c2)c1 | 0 | 0 | - | 0 | 0
Cc1cccc(N2CCN(c3cc(C)nc4c(-c5ccc(Cl)cc5)c(C)nn34)CC2C)c1 (stereo unspecified) | 0 | 0 | - | 0 | 0
COCCNc1nc(CSc2ccccc2)nc2sc(C)c(C)c12 | -69.9 | 0 | 25.1µM | 0 | 0
O=C(NCc1ccccc1Cl)c1ccc2c(c1)N(Cc1ccccc1)C(=O)CS2 | -65.1 | 0 | - | 0 | 0
COc1ccccc1NC1=C(N2CCCCC2)C(=O)c2ccccc2C1=O | - | 10µM | ? | ? | 10µM
O=C(CSc1ccc(F)cc1)N1CCOCC1 | -88.2 | 0 | 0 | - | -
CCC(C)Sc1ccc(-c2nc3ccc(C)cn3c2NCc2ccccc2)cc1OC (stereo unspecified) | - | 35µM | 4µM | ? | 13µM
Cc1ccc2cc(CN(CCN(C)C)C(=S)Nc3ccccc3)c(=O)[nH]c2c1C | 0 | 0 | 10µM | 0 | 0
COc1cc2c(c(OC)c1)C(=O)OC(C)CCCC(=O)CCCCC2 (stereo unspecified) | 0 | ? | 0 | 0 | 0
COc1ccc(NC(=O)CNC(=O)c2ccco2)cc1 | 0 | 0 | 0 | 0 | 0
CC1CCCCN1CCCNC(=O)c1cc(Sc2ccc(Cl)cc2)nc2ccccc12 (stereo unspecified) | 0 | 0 | - | 0 | 0
Cc1ccccc1-c1cncnc1Nc1ccccc1 | - | 0 | - | - | -
C[C@H]1CCC[C@H](O)CCCCCc2cc(O)cc(O)c2C(=O)O1 | -98 | 11µM | 0 | 0 | ?
Cc1cc2c(cc1NC(=O)c1ccccc1C)n(C)c(=O)c(=O)n2C | 0 | 0 | - | 0 | 0
N#C/C(=N\Nc1cccc(Cl)c1)C(=O)c1ccccc1 | -86.7 | 0 | ? | - | -
Cc1ccc(NC2=C(N3CCCCC3)C(=O)c3ccccc3C2=O)cc1 | -103.2 | - | 0 | 0 | 0
Cc1ccc(CN2C(=O)COCc3cc(-c4cccc(CO)c4)ccc32)cc1 | 0 | - | - | - | -
CSc1cccc(NC(=S)N(CCCN2CCCC2)Cc2cccs2)c1 | 0 | 0 | ? | 0 | 0
COc1ccc(CN2CCOc3ccc(CN4CCC(O)(c5cccnc5)CC4)cc3C2)c(C)c1C | - | 0 | - | 0 | 0
Nc1ccccc1-[n+]1c(-c2ccccc2)cc(-c2ccccc2)cc1-c1ccccc1 | ? | ? | 0 | 0 | 0
CCCn1c2c(c(O)c(C(=O)Nc3ncccc3C)c1=O)CCCC2 | ? | 0 | 11µM | - | -
COc1ccc(NC(=O)C2CC23CCN(Cc2cccc4ncccc24)CC3)cc1Cl (stereo unspecified) | - | 0 | - | 0 | 0
Cc1occc1C(=O)NCCCCNC(=O)c1ccoc1C | -98 | 0 | 0 | - | -
O=C(NCCCN1CCN(c2ccccc2F)CC1)c1cc2c(Cl)nc3ccccc3c2s1 | 0 | ? | - | 0 | 0
SMILES | HCMV inh | FMDV antiviral | HCV inh | Vaccinia mCherry | VACV Venus inh
COc1cc(/C=C/C(=O)NC(=O)c2ccccc2O)ccc1OC(C)=O | 0 | 0 | 0 | 5.6µM | ?
C[n+]1c2cc(N)ccc2cc2ccc(N)cc21 | -99 | ? | 1.4µM | 5.6µM | ?
Cc1ccc([C@H]2C(C#N)=C(N)Oc3cc(C)oc(=O)c32)o1 | 0 | 25µM | 0 | 0 | 0
CCOC(=O)c1c(C)oc2c1c(C(c1cccnc1)N1CCOCC1)c(O)c1ccccc12 (stereo unspecified) | 0 | ? | ? | 0[1.46 µM] | 0
O=C(C=Cc1ccccn1)c1ccccc1O | -80 | ? | 0 | 0 | 0
COc1ccc(CCN2C(=O)CSC2=Nc2ccc(C(C)C)cc2)cc1OC | ? | 20µM | 0 | 0 | 0
Oc1ccccc1-c1n[nH]c(-c2ccccc2O)n1 | -96 | 0 | ? | 2.8µM | 4µM
COc1ccc(Cl)cc1NC(=O)c1cc(S(=O)(=O)NC2CCCCCC2)ccc1F | 0 | 0 | - | 0 | 0
COc1ccc(C(=O)/C(C#N)=N/Nc2cccc([N+](=O)[O-])c2)cc1 | -98.3 | ? | 11.2µM | - | -
COc1ccccc1N(CC(=O)Nc1c(C)cccc1C)S(C)(=O)=O | 0 | - | 0 | 0 | 0
CCn1c2ccccc2c2cc(/C=N/n3c(C)nnc3C)ccc21 | 0 | - | 3.5µM | 0 | 0
COc1cc(Cl)c(C)cc1NC(=O)CN1CCN(C(=O)C2CC2)CC1 | - | 0 | ? | - | -
COc1cc(O)cc2c1C(=O)O[C@@H](C)CCCC(=O)CCCCC2 | ? | 0 | 0 | - | -
O=[N+]([O-])c1cccnc1N1CCC(c2cc(-c3ccc(Cl)cc3)n[nH]2)CC1 | 0 | ? | 10µM | 0 | 0
Cc1ccc(C)c(NC(=O)CN2CCSc3ccc(S(=O)(=O)N4CCCC4)cc32)c1 | 0 | 0 | - | 0 | 0
CCOC(=O)c1c(NC(=O)c2nn(CC)cc2Br)c(C#N)nn1-c1ccccc1 | 0 | 0 | 11.2µM | 0 | 0
Cc1occc1C(=O)NNC(=S)NCc1ccc(Cl)cc1 | -69 | ? | 0 | 0 | 0
O=C(CNc1ccc(F)cc1)N/N=C/c1c(O)ccc2ccccc12 | -97 | 0 | ? | - | -
Oc1ccccc1-[n+]1c(-c2ccccc2)cc(-c2ccccc2)cc1-c1ccccc1 | -83.9 | 28.2µM | - | 0 | 0
COc1cc(CNCc2cc3ccc(F)cc3nc2N2CCOCC2)cc(OC)c1OC | - | 0 | - | 0 | 0
COc1ccc(CC2=CC(=O)c3ccccc3C2=O)cc1 | -96.6 | ? | 22.4µM | - | -
CSc1cccc(NC(=S)N(CCCN2CCCC2)Cc2cccn2Cc2ccc(Cl)cc2)c1 | ? | 40µM | ? | ? | ?
C[n+]1c2cc(N)ccc2cc2ccc(N)cc21 (tested in a mixture with another compound) | - | 0 | - | - | ?
CCOc1ccc(CNC(=O)c2c(C)nn(-c3ccc(F)cc3)c2-n2cccc2)cc1 | 0 | 0 | - | 0 | 0
COc1ccc(CCN2C(=O)CS/C2=N\NC(=O)c2ccc(C(C)(C)C)cc2)cc1OC | 0 | 31.6µM | ? | 0 | 0
SMILES | HCMV inh | FMDV antiviral | HCV inh | Vaccinia mCherry | VACV Venus inh
CCOC(=O)c1c(C)oc2c1c1c(c3ccccc32)OCN(Cc2cccnc2)C1 | - | 0 | 6.3µM | 0 | 0
O=C1C(Nc2cccc(O)c2)=C(N2CCCCC2)C(=O)c2ccccc21 | 0 | - | 0 | 0 | 0
CC1NC2(C(=O)N(Cc3ccccc3)c3ccccc32)C2C(=O)N(c3ccccc3)C(=O)C12 (stereo unspecified) | -97.8 | 0 | 0 | 0 | 0
Cc1cc(C(=O)N2CCCC(N3CCN(c4cccc(C(F)(F)F)c4)CC3)C2)c(C)o1 (stereo unspecified) | 0 | 0 | 12.6µM | - | -
CC1(C)OC(=O)C2=C(CC(CCc3ccccc3)OC2c2ccc(F)cc2)O1 (stereo unspecified) | 0 | - | - | - | -
O=C(CSc1ccccc1)N1CCCC(N2CCN(c3ccc(F)cc3)CC2)C1 (stereo unspecified) | -69.8 | 0 | 10µM | 0 | 0
Cc1cccc(CCNC(=O)c2ccc(CSCc3cccc(Cl)c3)o2)c1 | 0 | 0 | - | 0 | 0
O=C(C=Cc1ccccn1)c1ccccc1 | 0 | ? | ? | 0 | 0

Screening data deposited in PubChem by National Center for Advancing Translational Sciences (NCATS).
